For 4 compounds, composite z-score and z-score results are on record in PubChem BioAssay.

In experiment [1] the test system is Wnt5a (protein binding on small-molecule microarray). As to the kind of experiment: small molecules binding Wnt5a protein – biophysical, small-molecule microarray, 635/667 nm fluorescence, primary screen (AID 1142).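 Note: fluorescence read at 667 nm with signal to noise per printed feature.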 The settings on record: 635 nm fluorescence, higher = more signal.
Experiment [2] in a line: ATP-based viability of Huh7 replicon cells – cell-based, CellTiter-Glo luminescence, basal, 48 h, cytotoxicity control for HCV replication inhibitor project, primary screen (AID 1143).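 Note: Huh7 hepatoma cells carrying a hepatitis C replication reporter with no stimulus; test concentration not given here.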 The settings on record: higher = more signal, called active from +8 up or from −8 down.
Experiment [3] is described as follows: Pseudomonas biofilm growth suppression – PAO1 strain, BacTiter-Glo luminescence, LB-PBS, primary screen (AID 1144). The settings on record: P. aeruginosa PAO1 biofilm, 12 h, higher = more signal.
Experiment [4] in a line: basal CRE-LacZ reporter activity in PC12 – cell-based, unstimulated, primary screen (AID 1145). The settings on record: no forskolin, luminescence, 4.5 h, higher = more signal, called active from +8 up or from −8 down.
Experiment [5] can be described thus: forskolin-driven CRE-LacZ activity in PC12 – cell-based, CRE-LacZ reporter, forskolin-stimulated, primary screen (AID 1146).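 Note: PC12 cells with 6xCRE LacZ reporter stimulated by forskolin 10 µM; beta-galactosidase reporter signal reflecting CREB driven transcription.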 The settings on record: luminescence, 4.5 h, higher = more signal, called active from +8 up or from −8 down.
Experiment [6] has as its target Streptavidin (Streptomyces avidinii) (UniProt P22629). Put plainly: compounds binding control protein streptavidin – biophysical, small-molecule microarray, 635/667 nm fluorescence, artefact control for SMM compound annotation, primary screen (AID 1147).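 Note: signal reflects streptavidin binding to arrayed compounds as a control protein.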 The settings on record: higher = more signal.
Experiment [7] in a line: probe aInhba binding on compound microarray – biochemical, small-molecule microarray, 635/667 nm fluorescence, primary screen (AID 1148).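 Note: score merges 667nm spot fluorescence with signal-to-noise for antibody binding to printed compounds.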 The settings on record: higher = more signal.
Experiment [8] has as its target Torsin-1A (Homo sapiens) (UniProt O14656). As to the kind of experiment: TOR1A wild-type binding on microarray – cell lysate, small-molecule microarray, lysate, 635/667 nm, primary screen (AID 1149). The settings on record: COS7 hTOR1A-WT lysate, 635 nm fluorescence, higher = more signal.
The target is the same in experiment [9]. Put plainly: torsin A mutant lysate binding on microarrays – cell lysate, small-molecule microarray, COS7 lysate, 635/667 nm fluorescence, primary screen (AID 1150).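 Note: score pools 667 nm emission and signal to noise measuring lysate protein binding.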 The settings on record: COS7 hTOR1A mutant lysate, 635 nm fluorescence, higher = more signal.
For experiment [10], the system named is Sonic hedgehog protein (Shh). As to the kind of experiment: Sonic hedgehog microarray binding compounds – biochemical, small-molecule microarray, 635/667 nm fluorescence, primary screen (AID 1151).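 Note: Shh protein binding to compounds spotted on small-molecule microarray slides; score combines spot fluorescence intensity with signal-to-noise across triplicate slides.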 The settings on record: 635 nm fluorescence, higher = more signal.
Experiment [11] can be described thus: optical density shifts of acrAB sulA E. coli – strain DRC41, OD650, 48 h, E. coli filamentation inducer project, primary screen (AID 1152).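 Note: E. coli MC1000 strain DRC41 lacking acrAB efflux pump and sulA.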 The settings on record: higher = more signal, called active from +8 up or from −8 down.
Experiment [12] is described as follows: probe aLefty1 binding on compound microarray – biochemical, small-molecule microarray, 635/667 nm fluorescence, primary screen (AID 1153).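 Note: score merges spot fluorescence with signal-to-noise ratio from the scanned slide images.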 The settings on record: higher = more signal.
The nature of experiment [13]: plasmodial surface anion channel blockers, osmotic lysis – cell-based, P. falciparum Indochina, OD700, 1 h, primary screen (AID 1154). The settings on record: P. falciparum Indochina infected RBC osmotic lysis, higher = more signal, called active from +8 up or from −8 down.
Experiment [14] can be described thus: plasmodial surface anion channel blockers, osmotic lysis – cell-based, P. falciparum Indochina, OD700, 2 h, primary screen (AID 1155).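 Note: lysis reports solute entry through the parasite surface anion channel PSAC.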 The settings on record: P. falciparum Indochina infected erythrocytes, higher = more signal, called active from +8 up or from −8 down.
The nature of experiment [15]: changes in parasitized red cell lysis, either direction – P. falciparum Indochina, OD700, 3 h, PSAC antagonist project, primary screen (AID 1156). The settings on record: P. falciparum-infected erythrocytes, osmotic lysis, higher = more signal, called active from +8 up or from −8 down.
A short description of experiment [16]: plasmodial surface anion channel blockers, osmotic lysis – cell-based, P. falciparum Indochina, OD700, 18 h, primary screen (AID 1157). The settings on record: P. falciparum Indochina infected erythrocytes, osmotic lysis OD700, 18 h; higher = more signal, called active from +8 up or from −8 down.
Experiment [17] is described as follows: S6 kinase pathway phospho-S6 level changes – cell-based, A549, cytoblot, luminescence, serum-stimulated, primary screen (AID 1158).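 Note: serum-stimulated A549 lung adenocarcinoma cells; signal is phosphorylated S6 detected by cytoblot immunostaining with HRP secondary.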 The settings on record: 5 h, higher = more signal.
The target in experiment [18] is NADPH oxidase 2 (Homo sapiens) (UniProt P04839). As to the kind of experiment: compounds shifting NOX2 Amplex Red fluorescence – cell-based, HEK293-NOX2, PMA-stimulated, NOX inhibitor project, primary screen (AID 1159). Note: test concentration not given here. The settings on record: 45 min, higher = more signal, called active from +8 up or from −8 down.
Experiment [19] has as its target NADPH oxidase 4 (Homo sapiens) (UniProt Q9NPH5). As to the kind of experiment: compounds shifting NOX4 Amplex Red fluorescence – cell-based, HEK293-NOX4, tetracycline-induced, NOX inhibitor project, primary screen (AID 1160). The settings on record: HEK293-NOX4, Amplex Red H2O2 fluorescence, 45 min; higher = more signal, called active from +8 up or from −8 down.
Experiment [20] has as its target NADPH oxidase 5 (Homo sapiens) (UniProt Q96PH1). Put plainly: compounds shifting NOX5 Amplex Red fluorescence – cell-based, HEK293-NOX5, NOX inhibitor project, primary screen (AID 1161). The settings on record: HEK293-NOX5, ionomycin, 45 min, higher = more signal.

Each structure is given as a SMILES string. Activity calls are given as the source filed them. Unless noted, the rule behind the calls is not given here.

Chain of NADPH oxidase 4 (Homo sapiens) (Q9NPH5 whole entry, looked up): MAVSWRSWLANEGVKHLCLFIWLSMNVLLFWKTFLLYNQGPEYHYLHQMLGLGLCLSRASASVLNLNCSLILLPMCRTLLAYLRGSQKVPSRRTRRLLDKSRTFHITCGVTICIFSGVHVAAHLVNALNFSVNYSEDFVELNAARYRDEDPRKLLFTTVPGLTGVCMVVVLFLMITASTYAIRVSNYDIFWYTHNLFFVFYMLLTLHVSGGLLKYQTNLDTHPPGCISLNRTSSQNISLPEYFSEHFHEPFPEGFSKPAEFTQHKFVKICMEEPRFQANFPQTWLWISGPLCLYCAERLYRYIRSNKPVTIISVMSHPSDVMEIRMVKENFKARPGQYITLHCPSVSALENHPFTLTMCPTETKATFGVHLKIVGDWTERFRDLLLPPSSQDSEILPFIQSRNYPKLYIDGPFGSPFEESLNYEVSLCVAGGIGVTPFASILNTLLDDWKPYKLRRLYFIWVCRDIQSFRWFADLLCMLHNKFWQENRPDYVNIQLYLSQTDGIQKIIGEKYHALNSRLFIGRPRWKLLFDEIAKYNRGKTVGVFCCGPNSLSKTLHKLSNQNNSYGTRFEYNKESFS
Chain of NADPH oxidase 5 (Homo sapiens) (Q96PH1 whole entry, looked up): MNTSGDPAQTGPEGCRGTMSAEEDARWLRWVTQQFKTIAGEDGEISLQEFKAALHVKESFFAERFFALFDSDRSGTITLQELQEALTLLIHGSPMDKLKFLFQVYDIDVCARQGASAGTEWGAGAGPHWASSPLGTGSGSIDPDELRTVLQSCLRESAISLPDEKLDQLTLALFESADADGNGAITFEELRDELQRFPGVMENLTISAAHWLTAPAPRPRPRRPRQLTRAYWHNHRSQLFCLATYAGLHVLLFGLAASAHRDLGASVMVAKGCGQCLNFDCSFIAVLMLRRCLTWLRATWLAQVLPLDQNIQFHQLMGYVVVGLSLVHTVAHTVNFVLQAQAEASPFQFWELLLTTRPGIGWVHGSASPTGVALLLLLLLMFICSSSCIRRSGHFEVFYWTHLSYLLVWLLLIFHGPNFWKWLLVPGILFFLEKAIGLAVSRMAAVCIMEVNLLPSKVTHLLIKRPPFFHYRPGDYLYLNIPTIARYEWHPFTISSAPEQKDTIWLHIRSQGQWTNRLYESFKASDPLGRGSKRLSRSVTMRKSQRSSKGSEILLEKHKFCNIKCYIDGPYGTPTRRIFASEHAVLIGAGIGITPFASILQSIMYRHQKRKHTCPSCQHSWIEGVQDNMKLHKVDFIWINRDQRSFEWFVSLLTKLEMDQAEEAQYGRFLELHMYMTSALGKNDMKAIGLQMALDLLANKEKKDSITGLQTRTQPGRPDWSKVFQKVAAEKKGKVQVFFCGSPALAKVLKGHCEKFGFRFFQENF
Chain of NADPH oxidase 2 (Homo sapiens) (P04839 whole entry, looked up): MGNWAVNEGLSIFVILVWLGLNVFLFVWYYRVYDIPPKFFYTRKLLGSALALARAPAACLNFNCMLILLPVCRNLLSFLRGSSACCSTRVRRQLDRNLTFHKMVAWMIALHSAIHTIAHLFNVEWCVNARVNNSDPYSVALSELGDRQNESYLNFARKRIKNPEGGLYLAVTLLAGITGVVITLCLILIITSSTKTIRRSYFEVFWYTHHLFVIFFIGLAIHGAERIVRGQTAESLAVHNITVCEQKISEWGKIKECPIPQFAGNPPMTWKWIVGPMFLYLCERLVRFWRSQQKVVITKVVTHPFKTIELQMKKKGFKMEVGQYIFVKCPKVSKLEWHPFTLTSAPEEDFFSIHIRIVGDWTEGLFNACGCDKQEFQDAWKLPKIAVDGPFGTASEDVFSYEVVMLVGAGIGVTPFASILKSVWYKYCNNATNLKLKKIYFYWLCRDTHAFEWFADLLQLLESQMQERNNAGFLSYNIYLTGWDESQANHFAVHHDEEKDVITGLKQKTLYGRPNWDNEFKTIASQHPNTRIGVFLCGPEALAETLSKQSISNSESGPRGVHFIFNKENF
Chain of Streptavidin (Streptomyces avidinii) (P22629 whole entry, looked up): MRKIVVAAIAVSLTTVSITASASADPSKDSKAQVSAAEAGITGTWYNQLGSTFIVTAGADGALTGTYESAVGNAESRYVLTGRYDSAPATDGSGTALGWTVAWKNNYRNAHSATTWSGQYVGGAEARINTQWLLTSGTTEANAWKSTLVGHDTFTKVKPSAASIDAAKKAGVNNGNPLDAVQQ
Chain of Torsin-1A (Homo sapiens) (O14656 whole entry, looked up): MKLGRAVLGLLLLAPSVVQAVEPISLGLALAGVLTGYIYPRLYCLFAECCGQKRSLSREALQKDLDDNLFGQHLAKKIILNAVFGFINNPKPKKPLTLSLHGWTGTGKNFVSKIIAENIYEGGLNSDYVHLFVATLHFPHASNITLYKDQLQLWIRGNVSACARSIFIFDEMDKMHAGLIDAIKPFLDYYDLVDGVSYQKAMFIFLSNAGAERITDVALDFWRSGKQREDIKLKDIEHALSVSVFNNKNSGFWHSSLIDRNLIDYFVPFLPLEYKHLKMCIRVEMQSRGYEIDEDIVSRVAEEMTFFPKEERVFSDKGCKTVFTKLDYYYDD

On to `CC(C)(C)OC(=O)CC[C@]1(C(N)=O)COC(c2ccc(OCCCO)cc2)=N1`, for which the composite z-score is 0.681 in experiment [1]; 0.248 in experiment [6]; 0.923 in experiment [7]; 0.833 with Torsin-1A (Homo sapiens) [8]; 0.493 with Torsin-1A (Homo sapiens) [9]; -0.769 in [10]. The compound also returned a composite z-score in experiment [12] of 0.802. The z-score in [2] is 0.0853 (inactive); in [3] it was 0.361 (inactive); in experiment [4], -0.585 (inactive); in experiment [5], -0.438 (inactive); in experiment [11], 0.311 (inactive); in experiment [13], 0.75 (inactive). Further, the z-score was -0.267 (inactive) in [14]; 0.295 (inactive) in experiment [15]; 0.0515 (inactive) in [16]; -0.777 in [17]; 0.381 (inactive) in experiment [18]; -0.585 (inactive) in [19]. The z-score in experiment [20] was 0.612.
`O=C1[C@H]2[C@H]3[C@H](O)[C@H](O)CC(=NO[C@@H]4O[C@H](CO)[C@@H](O)[C@H](O)[C@H]4O)[C@@H]3CC[C@H]2C(=O)N1Cc1ccc2c(c1)OCO2`: the composite z-score in [1] was 0.163; in [6] it was 0.335; in [7] it was -0.0506; with Torsin-1A (Homo sapiens) [8], 0.35; with Torsin-1A (Homo sapiens) [9] it was 0.254; in experiment [10], 0.666. In experiment [12], this compound yielded a composite z-score of -0.0016. Further, the z-score in experiment [2] is 0.548 (inactive); in [3] it was 0.572 (inactive); in experiment [4], 0.245 (inactive); in [5], 0.366 (inactive); in [11], -0.161 (inactive); in [13] it was 5.54 (inactive). Moreover, the z-score in experiment [14] is 0.373 (inactive); in [15] it was 1.3 (inactive); in experiment [16], 0.404 (inactive); in [17], 0.117; in [18], -0.486 (inactive); in [19], 0.295 (inactive). For the same compound, the z-score in [20] was -0.163.
Consider `Cc1cc2c(nc1C)CCCN2CC(O)CN1CCN(C)CC1` (stereo not given), for which the composite z-score in experiment [1] was -0.168; in experiment [6], 0.549; in experiment [7], 0.198; with Torsin-1A (Homo sapiens) [8], 0.679; with Torsin-1A (Homo sapiens) [9], 0.528; in experiment [10] it was 0.672. In addition, the composite z-score in experiment [12] came out at 0.0733. Further, the z-score in experiment [2] was -1.28 (inactive); in experiment [3], 0.816 (inactive); in experiment [4], -0.613 (inactive); in [5], -0.91 (inactive); in experiment [11], -0.243 (inactive); in experiment [13] it was 0.339 (inactive). For the same compound, the z-score in experiment [14] is 0.494 (inactive); in experiment [15] it was 0.0085 (inactive); in experiment [16], -0.0963 (inactive); in experiment [17], -0.542; in experiment [18] it was 0.438 (inactive); in experiment [19], -1.07 (inactive). Moreover, the z-score in [20] is -1.08.
Take `CO[C@@H]1COC(=O)CC=C[C@@H](C)[C@@H]2C=C[C@H](O)[C@@H](COC(=O)[C@H](C)NC(=O)CC=C[C@H]1C)O2`: the composite z-score in experiment [1] is 0.0389; in [6], -0.408; in [7], -0.265; in the experiment with Torsin-1A (Homo sapiens) [8], 1.44; with Torsin-1A (Homo sapiens) [9], 1.81; in experiment [10] it was 2.13. In experiment [12], the composite z-score is -0.626. Further, the z-score was -2.59 (inactive) in experiment [2]; -0.972 (inactive) in [3]; -0.324 (inactive) in [4]; 0.194 (inactive) in experiment [5]; 0.457 (inactive) in experiment [11]; -0.761 (inactive) in experiment [13]. Further, the z-score in [14] was -1.27 (inactive); in experiment [15], 0.564 (inactive); in [16] it was -2.4 (inactive); in experiment [17], -0.309; in experiment [18] it was -0.573 (inactive); in experiment [19], 0.165 (inactive). Also, the z-score in [20] amounted to 0.605.
